# Laboratory results published in PMC7862700, “An all-to-all approach to the identification of sequence-specific readers for epigenetic DNA modifications on cytosine”.
# Columns and labels:
# Assay in all cases: DAPPL (digital affinity profiling via proximity ligation, sequencing); 10 mM Tris-HCl pH 7.5, 50 mM NaCl, 1 mM DTT, 4% glycerol, room temperature, 30 min; GST-TFs on glutathione beads, 16-mer random dsDNA library, 0.1% formaldehyde crosslink after washing; high values mean tight binding
# [1] = molecular target: T1, FLI1 (Homo sapiens, UniProt Q01543 1-452); settings: protein: recombinant; tags: N-terminal GST; dsDNA, one strand shown
# T1 sequence: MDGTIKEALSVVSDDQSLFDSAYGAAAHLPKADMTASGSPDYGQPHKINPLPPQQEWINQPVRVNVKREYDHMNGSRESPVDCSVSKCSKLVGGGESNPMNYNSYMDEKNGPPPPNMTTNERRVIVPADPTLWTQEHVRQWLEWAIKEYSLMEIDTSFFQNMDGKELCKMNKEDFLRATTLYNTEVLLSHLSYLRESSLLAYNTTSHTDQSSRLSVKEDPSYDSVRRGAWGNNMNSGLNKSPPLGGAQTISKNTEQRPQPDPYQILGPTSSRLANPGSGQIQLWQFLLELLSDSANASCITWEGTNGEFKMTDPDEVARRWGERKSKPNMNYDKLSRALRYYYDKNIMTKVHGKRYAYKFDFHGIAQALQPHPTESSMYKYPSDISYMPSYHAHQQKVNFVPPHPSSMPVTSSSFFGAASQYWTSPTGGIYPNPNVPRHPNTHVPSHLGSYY
# Method in brief: (§1)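 Sequencing on an Illumina NextSeq500 followed washing, crosslinking with 0.1% formaldehyde, proximity ligation (BsaI/T4 ligase, 1 h, 37 °C) and PCR amplification of pools that had been incubated for 30 min at room temperature with 200 nmole of a random double-stranded 16-mer DNA library in Tris/NaCl/DTT/glycerol buffer. Each pool held DNA-barcoded human transcription factors, expressed in yeast as GST fusions and captured on glutathione beads, plus a tag-only sample. Binding signal is a hexamer's read frequency for a factor divided by its frequency in the tag-only sample.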
# [2] = molecular target: T2, ELK1 (Homo sapiens, UniProt P19419 1-428); settings: protein: recombinant; tags: N-terminal GST; dsDNA, one strand shown
# T2 sequence: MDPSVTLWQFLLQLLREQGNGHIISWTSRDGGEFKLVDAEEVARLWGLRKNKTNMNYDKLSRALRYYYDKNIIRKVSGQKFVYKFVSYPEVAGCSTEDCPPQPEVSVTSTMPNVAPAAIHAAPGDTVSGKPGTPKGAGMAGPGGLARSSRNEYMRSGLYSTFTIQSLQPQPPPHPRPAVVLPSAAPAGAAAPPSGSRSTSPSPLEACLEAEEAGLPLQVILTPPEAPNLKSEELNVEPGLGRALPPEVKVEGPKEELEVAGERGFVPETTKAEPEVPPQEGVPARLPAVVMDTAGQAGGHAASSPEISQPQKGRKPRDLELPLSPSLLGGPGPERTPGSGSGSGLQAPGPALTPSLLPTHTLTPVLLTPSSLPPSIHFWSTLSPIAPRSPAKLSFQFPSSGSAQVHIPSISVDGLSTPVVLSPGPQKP
# Method in brief: as §1
# [3] = molecular target: T3, GABPA (Homo sapiens, UniProt Q06546 1-454); settings: protein: recombinant; tags: N-terminal GST; dsDNA, one strand shown
# T3 sequence: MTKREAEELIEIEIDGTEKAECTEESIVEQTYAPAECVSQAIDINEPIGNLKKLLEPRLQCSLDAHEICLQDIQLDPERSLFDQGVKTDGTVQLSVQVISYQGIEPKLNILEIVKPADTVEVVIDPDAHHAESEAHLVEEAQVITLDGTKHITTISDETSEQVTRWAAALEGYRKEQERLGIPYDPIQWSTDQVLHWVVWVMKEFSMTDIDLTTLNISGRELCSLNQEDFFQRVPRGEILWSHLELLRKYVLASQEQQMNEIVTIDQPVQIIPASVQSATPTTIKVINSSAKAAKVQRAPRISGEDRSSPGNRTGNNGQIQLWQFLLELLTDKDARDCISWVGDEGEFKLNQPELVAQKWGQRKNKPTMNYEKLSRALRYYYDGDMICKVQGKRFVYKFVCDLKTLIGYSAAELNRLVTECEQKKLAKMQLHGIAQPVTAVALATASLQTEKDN
# Method in brief: as §1
# [4] = molecular target: T4, ERG (Homo sapiens, UniProt P11308 1-479); settings: protein: recombinant; tags: N-terminal GST; dsDNA, one strand shown
# T4 sequence: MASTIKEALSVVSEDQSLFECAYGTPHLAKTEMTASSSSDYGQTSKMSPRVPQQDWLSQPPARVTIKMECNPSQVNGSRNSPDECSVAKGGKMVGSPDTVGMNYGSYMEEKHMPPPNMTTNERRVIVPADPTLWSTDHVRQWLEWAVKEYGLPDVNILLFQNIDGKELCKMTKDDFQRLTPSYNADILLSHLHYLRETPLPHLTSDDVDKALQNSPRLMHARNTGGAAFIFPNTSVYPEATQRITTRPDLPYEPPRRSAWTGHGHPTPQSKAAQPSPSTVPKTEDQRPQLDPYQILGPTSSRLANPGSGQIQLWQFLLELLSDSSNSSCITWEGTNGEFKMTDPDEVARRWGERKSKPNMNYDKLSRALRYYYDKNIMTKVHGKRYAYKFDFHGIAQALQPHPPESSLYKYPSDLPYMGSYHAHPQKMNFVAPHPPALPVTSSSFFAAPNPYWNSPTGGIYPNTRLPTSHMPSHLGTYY
# Method in brief: as §1
# [5] = molecular target: ELF1 (Homo sapiens, UniProt P32519 1-619); settings: protein: recombinant; tags: N-terminal GST; dsDNA, one strand shown
# ELF1, sequence (P32519 whole entry): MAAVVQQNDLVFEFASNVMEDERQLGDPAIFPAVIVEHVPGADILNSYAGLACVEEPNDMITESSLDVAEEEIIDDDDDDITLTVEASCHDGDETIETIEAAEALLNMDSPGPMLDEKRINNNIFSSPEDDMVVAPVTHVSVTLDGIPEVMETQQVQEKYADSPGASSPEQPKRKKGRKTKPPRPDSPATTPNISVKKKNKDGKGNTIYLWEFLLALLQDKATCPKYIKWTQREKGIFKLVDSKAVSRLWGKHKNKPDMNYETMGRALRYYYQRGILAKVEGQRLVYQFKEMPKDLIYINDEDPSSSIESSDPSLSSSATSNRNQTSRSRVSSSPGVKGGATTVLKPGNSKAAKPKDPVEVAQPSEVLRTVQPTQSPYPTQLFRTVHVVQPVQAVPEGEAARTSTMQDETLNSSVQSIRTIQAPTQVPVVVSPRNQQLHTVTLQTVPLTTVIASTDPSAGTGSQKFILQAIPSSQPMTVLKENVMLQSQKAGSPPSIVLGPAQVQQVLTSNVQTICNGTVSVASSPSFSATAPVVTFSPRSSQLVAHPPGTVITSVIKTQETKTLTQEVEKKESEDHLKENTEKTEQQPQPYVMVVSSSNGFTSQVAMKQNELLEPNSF
# Method in brief: as §1
# [6] = molecular target: T5, EHF (Homo sapiens, UniProt Q9NZC4 1-300); settings: protein: recombinant; tags: N-terminal GST; dsDNA, one strand shown
# T5 sequence: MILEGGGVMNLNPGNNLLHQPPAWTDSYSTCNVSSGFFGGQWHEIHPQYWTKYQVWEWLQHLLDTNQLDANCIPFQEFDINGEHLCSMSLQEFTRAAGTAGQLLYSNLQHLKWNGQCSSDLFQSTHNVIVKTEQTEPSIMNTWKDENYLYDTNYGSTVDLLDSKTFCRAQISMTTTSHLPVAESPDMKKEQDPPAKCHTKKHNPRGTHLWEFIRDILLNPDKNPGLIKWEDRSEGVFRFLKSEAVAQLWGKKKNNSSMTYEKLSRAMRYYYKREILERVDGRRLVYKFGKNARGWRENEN
# Method in brief: as §1
# [7] = molecular target: SPI1 (Homo sapiens, UniProt P17947 1-270); settings: protein: recombinant; tags: N-terminal GST; dsDNA, one strand shown
# Method in brief: as §1
# [8] = molecular target: SPIB (Homo sapiens, UniProt Q01892 1-262); settings: protein: recombinant; tags: N-terminal GST; dsDNA, one strand shown
# SPIB, sequence (Q01892 whole entry): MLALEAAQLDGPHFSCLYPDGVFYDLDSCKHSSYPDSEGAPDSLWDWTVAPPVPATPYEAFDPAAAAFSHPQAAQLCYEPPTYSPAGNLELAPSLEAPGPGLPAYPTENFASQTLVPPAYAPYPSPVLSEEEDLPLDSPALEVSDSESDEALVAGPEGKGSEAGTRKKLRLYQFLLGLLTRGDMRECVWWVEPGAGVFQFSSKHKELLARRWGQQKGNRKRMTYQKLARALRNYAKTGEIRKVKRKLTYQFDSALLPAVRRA
# Method in brief: as §1
# [9] = molecular target: T6, ELK3 (Homo sapiens, UniProt P41970 1-407); settings: protein: recombinant; tags: N-terminal GST; dsDNA, one strand shown
# T6 sequence: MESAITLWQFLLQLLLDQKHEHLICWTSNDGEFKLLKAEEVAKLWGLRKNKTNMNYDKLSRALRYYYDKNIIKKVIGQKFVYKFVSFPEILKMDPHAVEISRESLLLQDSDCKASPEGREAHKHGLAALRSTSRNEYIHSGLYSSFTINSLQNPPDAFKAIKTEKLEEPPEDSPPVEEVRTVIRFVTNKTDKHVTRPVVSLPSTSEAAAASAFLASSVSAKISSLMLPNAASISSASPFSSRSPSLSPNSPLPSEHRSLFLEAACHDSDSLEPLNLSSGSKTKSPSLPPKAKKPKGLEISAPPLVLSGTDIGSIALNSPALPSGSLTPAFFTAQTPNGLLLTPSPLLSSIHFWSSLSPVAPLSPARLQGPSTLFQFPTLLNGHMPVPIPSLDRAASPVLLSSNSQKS
# Method in brief: as §1
# [10] = molecular target: T7, FEV (Homo sapiens, UniProt Q99581 1-238); settings: protein: recombinant; tags: N-terminal GST; dsDNA, one strand shown
# T7 sequence: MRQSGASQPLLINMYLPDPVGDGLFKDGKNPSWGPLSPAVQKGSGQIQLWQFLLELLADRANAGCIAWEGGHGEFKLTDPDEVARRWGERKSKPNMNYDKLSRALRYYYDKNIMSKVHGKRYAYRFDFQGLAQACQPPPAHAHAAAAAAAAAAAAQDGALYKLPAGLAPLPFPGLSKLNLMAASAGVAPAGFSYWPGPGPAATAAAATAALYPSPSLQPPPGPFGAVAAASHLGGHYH
# Method in brief: as §1
# [11] = molecular target: ETV5 (Homo sapiens, UniProt P41161 1-510); settings: protein: recombinant; tags: N-terminal GST; dsDNA, one strand shown
# ETV5, sequence (P41161 whole entry): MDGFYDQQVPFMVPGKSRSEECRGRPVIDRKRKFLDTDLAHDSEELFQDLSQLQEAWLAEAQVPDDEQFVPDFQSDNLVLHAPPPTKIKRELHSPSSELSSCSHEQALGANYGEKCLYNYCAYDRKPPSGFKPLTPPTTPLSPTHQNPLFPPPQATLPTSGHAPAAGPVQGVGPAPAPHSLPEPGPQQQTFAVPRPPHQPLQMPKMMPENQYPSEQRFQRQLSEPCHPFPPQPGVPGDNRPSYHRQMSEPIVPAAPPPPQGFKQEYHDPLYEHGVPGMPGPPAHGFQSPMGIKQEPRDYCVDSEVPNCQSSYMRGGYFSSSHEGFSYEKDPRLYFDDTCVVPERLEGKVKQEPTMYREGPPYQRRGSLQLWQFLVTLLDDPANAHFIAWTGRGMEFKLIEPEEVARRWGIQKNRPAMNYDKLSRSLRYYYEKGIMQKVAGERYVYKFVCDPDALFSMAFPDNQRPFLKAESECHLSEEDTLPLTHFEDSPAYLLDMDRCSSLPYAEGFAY
# Method in brief: as §1
# [12] = molecular target: HSF1 (Homo sapiens, UniProt Q00613 1-529); settings: protein: recombinant; tags: N-terminal GST; chain copies: 3; dsDNA, one strand shown
# HSF1, sequence (Q00613 whole entry): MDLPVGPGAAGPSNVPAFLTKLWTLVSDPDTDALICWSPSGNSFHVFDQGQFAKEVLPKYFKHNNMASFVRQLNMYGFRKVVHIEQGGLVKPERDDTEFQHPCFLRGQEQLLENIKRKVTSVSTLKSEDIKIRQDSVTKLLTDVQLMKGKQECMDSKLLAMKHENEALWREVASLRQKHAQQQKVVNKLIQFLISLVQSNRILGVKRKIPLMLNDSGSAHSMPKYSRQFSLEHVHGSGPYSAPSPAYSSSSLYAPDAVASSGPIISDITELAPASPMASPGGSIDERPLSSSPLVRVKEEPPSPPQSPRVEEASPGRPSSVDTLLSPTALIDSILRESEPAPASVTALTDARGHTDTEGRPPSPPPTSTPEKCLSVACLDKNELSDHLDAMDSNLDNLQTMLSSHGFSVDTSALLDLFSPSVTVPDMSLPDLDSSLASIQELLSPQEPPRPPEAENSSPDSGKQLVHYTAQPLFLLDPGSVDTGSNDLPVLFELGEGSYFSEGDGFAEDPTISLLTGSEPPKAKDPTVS
# Method in brief: as §1
# [13] = molecular target: T8, SPIC (Homo sapiens, UniProt Q8N5J4 1-248); settings: protein: recombinant; tags: N-terminal GST; dsDNA, one strand shown
# T8 sequence: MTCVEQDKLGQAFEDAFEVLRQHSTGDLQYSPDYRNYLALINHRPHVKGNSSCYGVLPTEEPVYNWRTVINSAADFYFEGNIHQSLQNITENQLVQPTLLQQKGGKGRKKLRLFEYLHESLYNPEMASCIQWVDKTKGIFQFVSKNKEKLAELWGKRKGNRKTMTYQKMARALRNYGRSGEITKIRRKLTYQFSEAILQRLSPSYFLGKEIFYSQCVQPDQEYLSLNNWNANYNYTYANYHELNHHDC
# Method in brief: as §1
# [14] = molecular target: ELF4 (Homo sapiens, UniProt Q99607 1-663); settings: protein: recombinant; tags: N-terminal GST; dsDNA, one strand shown
# ELF4, sequence (Q99607 whole entry): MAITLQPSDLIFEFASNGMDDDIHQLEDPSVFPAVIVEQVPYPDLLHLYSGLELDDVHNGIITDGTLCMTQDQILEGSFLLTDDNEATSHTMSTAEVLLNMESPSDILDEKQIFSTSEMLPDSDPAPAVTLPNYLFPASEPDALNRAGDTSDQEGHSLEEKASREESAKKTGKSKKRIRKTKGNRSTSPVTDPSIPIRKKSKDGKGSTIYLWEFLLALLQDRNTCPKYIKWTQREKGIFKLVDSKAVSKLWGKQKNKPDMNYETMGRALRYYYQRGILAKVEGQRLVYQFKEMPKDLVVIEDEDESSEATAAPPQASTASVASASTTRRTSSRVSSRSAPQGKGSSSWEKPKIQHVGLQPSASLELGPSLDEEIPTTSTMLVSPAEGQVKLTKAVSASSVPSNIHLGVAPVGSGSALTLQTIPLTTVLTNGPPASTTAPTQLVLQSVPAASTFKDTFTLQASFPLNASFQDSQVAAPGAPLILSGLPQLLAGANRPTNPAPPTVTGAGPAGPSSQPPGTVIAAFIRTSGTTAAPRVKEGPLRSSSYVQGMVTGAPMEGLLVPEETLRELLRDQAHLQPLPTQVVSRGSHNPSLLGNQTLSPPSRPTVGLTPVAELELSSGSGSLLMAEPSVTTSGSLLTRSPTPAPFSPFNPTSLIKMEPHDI
# Method in brief: as §1
# [15] = molecular target: T9, ELK4 (Homo sapiens, UniProt P28324-2 1-405); settings: protein: recombinant; tags: N-terminal GST; dsDNA, one strand shown
# T9 sequence: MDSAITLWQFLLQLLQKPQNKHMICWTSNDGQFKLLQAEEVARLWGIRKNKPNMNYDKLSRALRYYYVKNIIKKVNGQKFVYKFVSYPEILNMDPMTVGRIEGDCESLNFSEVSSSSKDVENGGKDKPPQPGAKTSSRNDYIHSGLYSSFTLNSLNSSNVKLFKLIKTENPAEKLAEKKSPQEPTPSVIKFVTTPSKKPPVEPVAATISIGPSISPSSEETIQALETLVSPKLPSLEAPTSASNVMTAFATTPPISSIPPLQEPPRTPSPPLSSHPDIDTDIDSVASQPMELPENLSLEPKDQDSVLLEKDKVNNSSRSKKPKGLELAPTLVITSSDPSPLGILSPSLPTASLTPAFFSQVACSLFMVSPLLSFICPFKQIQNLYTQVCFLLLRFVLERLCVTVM
# Method in brief: as §1
# [16] = molecular target: T10, ETV2 (Homo sapiens, UniProt O00321 1-342); settings: protein: recombinant; tags: N-terminal GST; dsDNA, one strand shown
# T10 sequence: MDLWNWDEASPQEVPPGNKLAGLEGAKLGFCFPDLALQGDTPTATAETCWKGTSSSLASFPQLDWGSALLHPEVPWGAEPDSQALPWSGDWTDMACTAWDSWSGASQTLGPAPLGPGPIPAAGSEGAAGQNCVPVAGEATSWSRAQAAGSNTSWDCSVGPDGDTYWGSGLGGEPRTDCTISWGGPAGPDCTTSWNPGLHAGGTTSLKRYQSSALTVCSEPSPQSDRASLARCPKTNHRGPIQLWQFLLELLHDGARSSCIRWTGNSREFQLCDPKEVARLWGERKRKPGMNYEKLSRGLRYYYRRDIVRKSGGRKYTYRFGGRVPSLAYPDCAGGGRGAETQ
# Method in brief: as §1
# [17] = molecular target: T11, ELF3 (Homo sapiens, UniProt P78545 1-371); settings: protein: recombinant; tags: N-terminal GST; dsDNA, one strand shown
# T11 sequence: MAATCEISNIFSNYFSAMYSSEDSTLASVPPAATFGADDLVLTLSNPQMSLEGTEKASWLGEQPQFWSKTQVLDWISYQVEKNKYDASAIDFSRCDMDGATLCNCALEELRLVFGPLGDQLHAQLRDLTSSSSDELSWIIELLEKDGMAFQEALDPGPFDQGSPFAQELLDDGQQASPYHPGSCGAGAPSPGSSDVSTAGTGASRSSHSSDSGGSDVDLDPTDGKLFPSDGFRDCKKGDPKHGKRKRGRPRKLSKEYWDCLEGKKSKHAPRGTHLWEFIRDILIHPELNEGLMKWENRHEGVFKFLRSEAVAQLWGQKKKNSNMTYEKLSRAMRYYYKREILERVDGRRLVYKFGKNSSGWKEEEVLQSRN
# Method in brief: as §1
# [18] = molecular target: CRX (Homo sapiens, UniProt O43186 1-299); settings: protein: recombinant; tags: N-terminal GST; dsDNA, one strand shown
# CRX, sequence (O43186 whole entry): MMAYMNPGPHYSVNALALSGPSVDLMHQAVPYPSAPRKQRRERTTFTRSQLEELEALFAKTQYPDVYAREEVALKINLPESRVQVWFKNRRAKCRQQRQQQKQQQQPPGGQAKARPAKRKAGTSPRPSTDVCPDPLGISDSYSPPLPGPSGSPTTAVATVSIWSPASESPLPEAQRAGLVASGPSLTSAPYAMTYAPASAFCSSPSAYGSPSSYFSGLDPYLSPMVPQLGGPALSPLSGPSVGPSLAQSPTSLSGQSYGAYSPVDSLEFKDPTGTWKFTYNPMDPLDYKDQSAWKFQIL
# Method in brief: as §1
# [19] = molecular target: ETV1 (Homo sapiens, UniProt P50549 1-477); settings: protein: recombinant; tags: N-terminal GST; dsDNA, one strand shown
# ETV1, sequence (P50549 whole entry): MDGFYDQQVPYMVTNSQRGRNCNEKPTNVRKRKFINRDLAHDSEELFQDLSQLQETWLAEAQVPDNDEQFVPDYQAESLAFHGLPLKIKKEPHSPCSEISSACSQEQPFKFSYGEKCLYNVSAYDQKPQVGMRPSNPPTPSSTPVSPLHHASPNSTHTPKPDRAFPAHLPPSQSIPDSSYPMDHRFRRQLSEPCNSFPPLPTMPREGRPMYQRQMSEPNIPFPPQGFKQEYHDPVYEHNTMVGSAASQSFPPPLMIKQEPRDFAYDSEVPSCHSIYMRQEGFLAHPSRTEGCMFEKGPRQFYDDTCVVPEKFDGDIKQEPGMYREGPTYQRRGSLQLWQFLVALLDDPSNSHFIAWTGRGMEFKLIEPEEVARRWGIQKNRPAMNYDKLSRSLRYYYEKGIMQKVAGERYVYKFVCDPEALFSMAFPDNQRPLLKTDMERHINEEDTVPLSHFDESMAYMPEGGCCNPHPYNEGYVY
# Method in brief: as §1
sequence,measurement,setting,value
GTTTCT,binding signal,[1],"1.36 fold enrichment (6-mer frequency, TF over GST control)"
same,binding signal,[2],"1.17 fold enrichment (6-mer frequency, TF over GST control)"
same,binding signal,[3],"1.26 fold enrichment (6-mer frequency, TF over GST control)"
same,binding signal,[4],"1.22 fold enrichment (6-mer frequency, TF over GST control)"
same,binding signal,[5],"1.29 fold enrichment (6-mer frequency, TF over GST control)"
same,binding signal,[6],"1.28 fold enrichment (6-mer frequency, TF over GST control)"
same,binding signal,[7],"1.31 fold enrichment (6-mer frequency, TF over GST control)"
same,binding signal,[8],"1.25 fold enrichment (6-mer frequency, TF over GST control)"
same,binding signal,[9],"1.14 fold enrichment (6-mer frequency, TF over GST control)"
same,binding signal,[10],"1.16 fold enrichment (6-mer frequency, TF over GST control)"
same,binding signal,[11],"1.24 fold enrichment (6-mer frequency, TF over GST control)"
same,binding signal,[12],"1.84 fold enrichment (6-mer frequency, TF over GST control)"
same,binding signal,[13],"1.28 fold enrichment (6-mer frequency, TF over GST control)"
same,binding signal,[14],"1.28 fold enrichment (6-mer frequency, TF over GST control)"
same,binding signal,[15],"1.15 fold enrichment (6-mer frequency, TF over GST control)"
same,binding signal,[16],"1.25 fold enrichment (6-mer frequency, TF over GST control)"
same,binding signal,[17],"1.2 fold enrichment (6-mer frequency, TF over GST control)"
same,binding signal,[18],"1.15 fold enrichment (6-mer frequency, TF over GST control)"
same,binding signal,[19],"1.33 fold enrichment (6-mer frequency, TF over GST control)"
